# In the supplement of paper PMC8728848:
# Only a selection was taken, and the strongest signals are over-represented in it overall.
# B1: his-Lectin-24A (Drosophila melanogaster) (protein)
# chain: MFRLSVLVLNLLLVSHEFSAGTAKIEIQPLPALCNGYCFPTLKPVMEYVAIHQDKWNTCTEILANEARKDQIQLNIQLDALKADVSNIKASQLSKDEKLDRMEREQFAMHESLETINRYLTVKLDRTKLQLEAIKNTMDYMKAQMDGYFSAINGVQCLQPGFEKIGDRYFYIEEDVELNWLDAQAKCRRMGGHLASIKTKQEFDAIVEKLDDSKSYFLGVNENTKTGDFVSAASGKSCLYHEWGPGEPHHNNDQERCVSILRKLMHVGNCTYEKRFICQYGI
# B2: IDGF2 (Drosophila melanogaster), Q9V3D4 (protein)
# chain: MKAWIWFTFVACLFAASTEAASNLVCYYDSSSYTREGLGKLLNPDLEIALQFCSHLVYGYAGLRGENLQAYSMNENLDIYKHQFSEVTSLKRKYPHLKVLLSVGGDHDIDPDHPNKYIDLLEGEKVRQIGFIRSAYDLVKTYGFDGLDLAYQFPKNKPRKVHGDLGLAWKSIKKLFTGDFIVDPHAALHKEQFTALVRDVKDSLRADGFLLSLTVLPNVNSTWYFDIPALNGLVDFVNLATFDFLTPARNPEEADYSAPIYHPDGSKDRLAHLNADFQVEYWLSQGFPSNKINLGVATYGNAWKLTKDSGLEGVPVVPETSGPAPEGFQSQKPGLLSYAEICGKLSNPQNQFLKGNESPLRRVSDPTKRFGGIAYRPVDGQITEGIWVSYDDPDSASNKAAYARVKNLGGVALFDLSYDDFRGQCSGDKYPILRAIKYRLHHHHHH
# How the values were obtained:
# Experiment in all cases: glycan array binding signal (z-score within array); higher = stronger binding
# Conditions in all cases: glycan notation: IUPAC condensed, linker removed
# [1] = molecular target: GlcNAc(b1-2)[GlcNAc(b1-4)]Man(a1-3)[GlcNAc(b1-4)][GlcNAc(b1-2)[GlcNAc(b1-6)]Man(a1-6)]Man(b1-4)GlcNAc(b1-4)[Fuc(a1-6)]GlcNAc
# Outline: (§1)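 From the Consortium for Functional Glycomics database, 3228 arrays were curated, keeping only those whose protein sequence was available. Binding is given as a within-array Z-score averaged across arrays sharing a protein sequence and across linkers. Negative Z-scores can be read as non-binding.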
# [2] = molecular target: GlcNAc(b1-2)[GlcNAc(b1-6)]Man(a1-6)[GlcNAc(b1-2)Man(a1-3)]Man(b1-4)GlcNAc(b1-4)[Fuc(a1-6)]GlcNAc
# Outline: as §1
# [3] = molecular target: GlcNAc(b1-3)Gal(b1-4)GlcNAc(b1-3)Gal(b1-4)GlcNAc(b1-3)Gal(b1-4)GlcNAc(b1-3)Gal(b1-4)GlcNAc(b1-2)Man(a1-3)[GlcNAc(b1-3)Gal(b1-4)GlcNAc(b1-3)Gal(b1-4)GlcNAc(b1-3)Gal(b1-4)GlcNAc(b1-3)Gal(b1-4)GlcNAc(b1-2)Man(a1-6)]Man(b1-4)GlcNAc(b1-4)GlcNAc
# Outline: as §1
# [4] = molecular target: GlcNAc(b1-6)Gal(b1-4)GlcNAc
# Outline: as §1
# Kdn(a2-3)Gal(b1-3)GalNAc = molecular target: Kdn(a2-3)Gal(b1-3)GalNAc
# Outline: as §1
# MurNAc(b1-4)GlcNAc = molecular target: MurNAc(b1-4)GlcNAc
# Outline: as §1
# [5] = molecular target: Neu5Ac(a2-3)Gal(b1-3)[GlcNAc(b1-6)]GalNAc
# Outline: as §1
# [6] = molecular target: Neu5Ac(a2-3)Gal(b1-4)GlcNAc(b1-2)[Neu5Ac(a2-3)Gal(b1-4)GlcNAc(b1-4)]Man(a1-3)[GlcNAc(b1-4)][Neu5Ac(a2-3)Gal(b1-4)GlcNAc(b1-2)[Neu5Ac(a2-3)Gal(b1-4)GlcNAc(b1-6)]Man(a1-6)]Man(b1-4)GlcNAc(b1-4)GlcNAc
# Outline: as §1
# [7] = molecular target: Neu5Ac(a2-3)Gal(b1-4)GlcNAc(b1-2)[Neu5Ac(a2-3)Gal(b1-4)GlcNAc(b1-6)]Man(a1-6)[Neu5Ac(a2-3)Gal(b1-4)GlcNAc(b1-2)Man(a1-3)][GlcNAc(b1-4)]Man(b1-4)GlcNAc(b1-4)GlcNAc
# Outline: as §1
# [8] = molecular target: Neu5Ac(a2-6)Gal(b1-4)GlcNAc(b1-2)Man
# Outline: as §1
# [9] = molecular target: Neu5Ac(a2-6)Gal(b1-4)GlcNAc(b1-2)Man(a1-3)[GlcNAc(b1-4)][Neu5Ac(a2-6)Gal(b1-4)GlcNAc(b1-2)Man(a1-6)]Man(b1-4)GlcNAc(b1-4)GlcNAc
# Outline: as §1
# [10] = molecular target: Neu5Ac(a2-6)Gal(b1-4)GlcNAc(b1-2)Man(a1-3)[Man(a1-6)]Man(b1-4)GlcNAc(b1-4)GlcNAc
# Outline: as §1
# [11] = molecular target: Neu5Ac(a2-6)Gal(b1-4)GlcNAc(b1-2)Man(a1-3)[Neu5Ac(a2-6)Gal(b1-4)GlcNAc(b1-2)Man(a1-6)]Man(b1-4)GlcNAc(b1-4)GlcNAc
# Outline: as §1
# [12] = molecular target: Neu5Ac(a2-6)Gal(b1-4)GlcNAc(b1-2)Man(a1-6)Man(b1-4)GlcNAc(b1-4)GlcNAc
# Outline: as §1
# [13] = molecular target: Neu5Ac(a2-6)Gal(b1-4)GlcNAc(b1-2)Man(a1-6)[Man(a1-3)]Man(b1-4)GlcNAc(b1-4)GlcNAc
# Outline: as §1
# [14] = molecular target: Neu5Ac(a2-6)Gal(b1-4)GlcNAc(b1-3)Gal(b1-4)GlcNAc(b1-3)[Neu5Ac(a2-6)Gal(b1-4)GlcNAc(b1-3)Gal(b1-4)GlcNAc(b1-6)]GalNAc
# Outline: as §1
# [15] = molecular target: Neu5Ac(a2-8)Neu5Ac(a2-3)Gal(b1-3)GalNAc(b1-4)[Neu5Ac(a2-3)]Gal(b1-4)Glc
# Outline: as §1
# [16] = molecular target: Fuc(a1-2)Gal(b1-3)[Fuc(a1-4)]GlcNAc
# Outline: as §1
# [17] = molecular target: Fuc(a1-2)Gal(b1-4)GlcNAc(b1-3)Gal(b1-4)GlcNAc
# Outline: as §1
# [18] = molecular target: Fuc(a1-2)Gal6S(b1-4)GlcNAc
# Outline: as §1
# [19] = molecular target: Fuc(a1-2)[Gal(a1-3)]Gal(b1-3)GlcNAc
# Outline: as §1
# [20] = molecular target: Fuc(a1-2)[Gal(a1-3)]Gal(b1-4)Glc
# Outline: as §1
# [21] = molecular target: Fuc(a1-2)[Gal(a1-3)]Gal(b1-4)GlcNAc
# Outline: as §1
# [22] = molecular target: Fuc(a1-3)[Gal(b1-4)]Glc6S
# Outline: as §1
# [23] = molecular target: Fuc(a1-3)[Gal(b1-4)]GlcNAc(b1-3)Gal(b1-3)[Fuc(a1-4)]GlcNAc
# Outline: as §1
# [24] = molecular target: Fuc(a1-3)[Gal(b1-4)]GlcNAc(b1-4)Gal(b1-4)[Fuc(a1-3)]GlcNAc(b1-4)Gal(b1-4)[Fuc(a1-3)]GlcNAc
# Outline: as §1
# [25] = molecular target: Gal(a1-3)Gal(b1-4)[Fuc(a1-3)]GalNAc
# Outline: as §1
# [26] = molecular target: Gal(a1-3)[Gal(a1-4)]Gal(b1-4)GlcNAc
# Outline: as §1
# Gal(a1-4)Gal(b1-4)Gal = molecular target: Gal(a1-4)Gal(b1-4)Gal
# Outline: as §1
# Gal(a1-4)Gal(b1-4)GalNAc = molecular target: Gal(a1-4)Gal(b1-4)GalNAc
# Outline: as §1
# Gal(b1-3)Gal = molecular target: Gal(b1-3)Gal
# Outline: as §1
# [27] = molecular target: Gal(b1-3)[Fuc(a1-4)]GlcNAc(b1-3)Gal(b1-4)GlcNAc
# Outline: as §1
# [28] = molecular target: Gal(b1-4)GlcNAc(b1-3)Gal(b1-4)GlcNAc
# Outline: as §1
# [29] = molecular target: Gal3S(b1-3)[Fuc(a1-4)]GlcNAc
# Outline: as §1
# GalNAc(a1-3)GalNAc = molecular target: GalNAc(a1-3)GalNAc
# Outline: as §1
# [30] = molecular target: GlcNAc(b1-2)Man(a1-3)[GlcNAc(b1-2)Man(a1-6)]Man(b1-4)GlcNAc(b1-4)GlcNAc
# Outline: as §1
# GlcNAc(b1-3)Gal = molecular target: GlcNAc(b1-3)Gal
# Outline: as §1
# GlcNAc(b1-3)GalNAc = molecular target: GlcNAc(b1-3)GalNAc
# Outline: as §1
# GlcNAc(b1-6)GalNAc = molecular target: GlcNAc(b1-6)GalNAc
# Outline: as §1
# Man(a1-2)Man(a1-3)Man = molecular target: Man(a1-2)Man(a1-3)Man
# Outline: as §1
# [31] = molecular target: Neu5Ac(a2-3)Gal(b1-4)GlcNAc(b1-3)Gal(b1-4)GlcNAc
# Outline: as §1
# [32] = molecular target: Neu5Ac(a2-3)Gal(b1-4)[Fuc(a1-3)]GlcNAc(b1-3)Gal
# Outline: as §1
# [33] = molecular target: Neu5Ac(a2-3)Gal(b1-4)[Fuc(a1-3)]GlcNAc(b1-3)Gal(b1-4)GlcNAc
# Outline: as §1
# [34] = molecular target: Neu5Ac(a2-3)Gal6S(b1-4)GlcNAc
# Outline: as §1
# [35] = molecular target: Neu5Ac(a2-8)Neu5Ac(a2-3)[GalNAc(b1-4)]Gal(b1-4)Glc
# Outline: as §1
# [36] = molecular target: Neu5Gc(a2-6)Gal(b1-4)GlcNAc
# Outline: as §1
binder,measurement,setting,value
B1,glycan array binding signal (z-score),[1],2.05
same,glycan array binding signal (z-score),[2],1.69
same,glycan array binding signal (z-score),[3],0.615
same,glycan array binding signal (z-score),[4],0.608
same,glycan array binding signal (z-score),Kdn(a2-3)Gal(b1-3)GalNAc,0.552
same,glycan array binding signal (z-score),MurNAc(b1-4)GlcNAc,-0.281
same,glycan array binding signal (z-score),[5],-0.036
same,glycan array binding signal (z-score),[6],2.26
same,glycan array binding signal (z-score),[7],-0.362
same,glycan array binding signal (z-score),[8],-0.44
same,glycan array binding signal (z-score),[9],-1.2
same,glycan array binding signal (z-score),[10],-0.737
same,glycan array binding signal (z-score),[11],0.078
same,glycan array binding signal (z-score),[12],1.27
same,glycan array binding signal (z-score),[13],1.07
same,glycan array binding signal (z-score),[14],0.118
same,glycan array binding signal (z-score),[15],2.87
B2,glycan array binding signal (z-score),[16],-0.463
same,glycan array binding signal (z-score),[17],-0.26
same,glycan array binding signal (z-score),[18],-0.274
same,glycan array binding signal (z-score),[19],8.27
same,glycan array binding signal (z-score),[20],6.99
same,glycan array binding signal (z-score),[21],7.65
same,glycan array binding signal (z-score),[22],0.706
same,glycan array binding signal (z-score),[23],0.936
same,glycan array binding signal (z-score),[24],-0.319
same,glycan array binding signal (z-score),[25],-0.365
same,glycan array binding signal (z-score),[26],-0.273
same,glycan array binding signal (z-score),Gal(a1-4)Gal(b1-4)Gal,-0.196
same,glycan array binding signal (z-score),Gal(a1-4)Gal(b1-4)GalNAc,-0.481
same,glycan array binding signal (z-score),Gal(b1-3)Gal,0.071
same,glycan array binding signal (z-score),[27],0.056
same,glycan array binding signal (z-score),[28],-0.325
same,glycan array binding signal (z-score),[29],0.072
same,glycan array binding signal (z-score),GalNAc(a1-3)GalNAc,-0.398
same,glycan array binding signal (z-score),[30],-0.223
same,glycan array binding signal (z-score),GlcNAc(b1-3)Gal,0.066
same,glycan array binding signal (z-score),GlcNAc(b1-3)GalNAc,0.032
same,glycan array binding signal (z-score),GlcNAc(b1-6)GalNAc,-0.197
same,glycan array binding signal (z-score),Man(a1-2)Man(a1-3)Man,-0.128
same,glycan array binding signal (z-score),[31],-0.3
same,glycan array binding signal (z-score),[32],0.239
same,glycan array binding signal (z-score),[33],0.148
same,glycan array binding signal (z-score),[34],-0.073
same,glycan array binding signal (z-score),[35],-0.271
same,glycan array binding signal (z-score),[36],0.622
